Consider six compounds from ChEMBL document CHEMBL1961873, “Compounds: GSK PKIS; Assays: Nanosyn kinase panel” (2012).

Experiment [1] addresses Rho-associated protein kinase 1 (Homo sapiens) (UniProt Q13464). Conditions: at 1 µM.
Experiment [2] deals with Rho-associated protein kinase 2 (Homo sapiens) (UniProt O75116). Conditions: at 0.1 µM.
Experiment [3] shares this target. The conditions noted are these: at 1 µM.
Experiment [4] addresses Ribosomal protein S6 kinase alpha-1 (Homo sapiens) (UniProt Q15418). Conditions: at 0.1 µM.
For experiment [5] the target is unchanged. The conditions noted are these: at 1 µM.
The target in experiment [6] is Ribosomal protein S6 kinase alpha-3 (Homo sapiens) (UniProt P51812). Conditions: at 0.1 µM.
Experiment [7] shares this target. Conditions: at 1 µM.
For experiment [8], the target named is Ribosomal protein S6 kinase alpha-2 (Homo sapiens) (UniProt Q15349). The conditions noted are these: at 0.1 µM.
For experiment [9] the target is unchanged. Conditions: at 1 µM.
The target of experiment [10] is Ribosomal protein S6 kinase alpha-6 (Homo sapiens) (UniProt Q9UK32). Conditions: at 0.1 µM.
The target is the same in experiment [11]. Conditions: at 1 µM.
Experiment [12] addresses T1, Serine/threonine-protein kinase Sgk1 (Homo sapiens) (UniProt O00141).
T1 sequence (whole entry): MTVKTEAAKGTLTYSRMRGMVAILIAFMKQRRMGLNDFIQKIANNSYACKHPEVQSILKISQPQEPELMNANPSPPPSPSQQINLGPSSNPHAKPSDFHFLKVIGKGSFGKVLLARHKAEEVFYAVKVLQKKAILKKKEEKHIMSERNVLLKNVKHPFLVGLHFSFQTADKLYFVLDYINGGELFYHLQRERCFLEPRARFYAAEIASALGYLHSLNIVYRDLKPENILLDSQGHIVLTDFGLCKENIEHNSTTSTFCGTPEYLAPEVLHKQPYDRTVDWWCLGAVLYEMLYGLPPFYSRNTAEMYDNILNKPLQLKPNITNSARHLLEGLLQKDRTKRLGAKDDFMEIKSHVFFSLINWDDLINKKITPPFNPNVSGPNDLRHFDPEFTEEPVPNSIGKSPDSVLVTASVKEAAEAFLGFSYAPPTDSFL
The conditions noted are these: at 0.1 µM.

In experiment [13] the target is T1, Serine/threonine-protein kinase Sgk1 (Homo sapiens). The conditions noted are these: at 1 µM.
Experiment [14] addresses T2, Serine/threonine-protein kinase Sgk2 (Homo sapiens) (UniProt Q9HBY8).
T2 sequence (whole entry): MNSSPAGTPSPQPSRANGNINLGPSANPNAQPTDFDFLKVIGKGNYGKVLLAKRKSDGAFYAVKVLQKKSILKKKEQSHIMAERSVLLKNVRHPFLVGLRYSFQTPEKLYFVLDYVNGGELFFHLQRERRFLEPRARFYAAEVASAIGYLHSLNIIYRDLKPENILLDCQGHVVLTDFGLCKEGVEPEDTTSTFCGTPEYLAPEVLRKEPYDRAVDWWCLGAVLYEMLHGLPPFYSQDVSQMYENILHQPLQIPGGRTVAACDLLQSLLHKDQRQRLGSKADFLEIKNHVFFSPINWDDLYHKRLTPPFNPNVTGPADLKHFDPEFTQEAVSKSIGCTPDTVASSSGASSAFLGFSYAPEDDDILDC
The conditions noted are these: at 0.1 µM.

The target of experiment [15] is T2, Serine/threonine-protein kinase Sgk2 (Homo sapiens). The conditions noted are these: at 1 µM.
Experiment [16] has as its target T3, Serine/threonine-protein kinase Sgk3 (Homo sapiens) (UniProt Q96BR1).
T3 sequence (whole entry): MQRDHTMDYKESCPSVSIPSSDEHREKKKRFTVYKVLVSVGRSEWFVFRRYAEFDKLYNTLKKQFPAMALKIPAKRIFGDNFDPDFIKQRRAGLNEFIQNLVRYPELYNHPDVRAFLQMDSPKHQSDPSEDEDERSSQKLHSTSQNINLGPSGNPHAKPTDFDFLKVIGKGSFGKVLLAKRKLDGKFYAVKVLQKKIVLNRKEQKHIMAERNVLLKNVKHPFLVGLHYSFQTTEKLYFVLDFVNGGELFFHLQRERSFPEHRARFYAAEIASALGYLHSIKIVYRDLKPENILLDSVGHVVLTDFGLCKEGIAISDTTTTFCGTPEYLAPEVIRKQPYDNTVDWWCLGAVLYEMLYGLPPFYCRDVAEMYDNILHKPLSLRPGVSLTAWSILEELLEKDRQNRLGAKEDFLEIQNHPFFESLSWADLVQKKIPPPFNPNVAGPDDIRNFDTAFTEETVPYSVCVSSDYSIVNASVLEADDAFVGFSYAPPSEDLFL
The conditions noted are these: at 0.1 µM.

Experiment [17] addresses T3, Serine/threonine-protein kinase Sgk3 (Homo sapiens). Conditions: at 1 µM.
Experiment [18] deals with 5'-AMP-activated protein kinase catalytic subunit alpha-1 (Homo sapiens) (UniProt Q13131). Conditions: at 0.1 µM.
Experiment [19] shares this target. The conditions noted are these: at 1 µM.
Experiment [20] concerns the target 5'-AMP-activated protein kinase catalytic subunit alpha-2 (Homo sapiens) (UniProt P54646). Conditions: at 0.1 µM.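 Also: mean inhibition measured on the AMPK complex of alpha2, beta1 and gamma1 subunits.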

Rho-associated protein kinase 2 (Homo sapiens), sequence (O75116 whole entry, looked up): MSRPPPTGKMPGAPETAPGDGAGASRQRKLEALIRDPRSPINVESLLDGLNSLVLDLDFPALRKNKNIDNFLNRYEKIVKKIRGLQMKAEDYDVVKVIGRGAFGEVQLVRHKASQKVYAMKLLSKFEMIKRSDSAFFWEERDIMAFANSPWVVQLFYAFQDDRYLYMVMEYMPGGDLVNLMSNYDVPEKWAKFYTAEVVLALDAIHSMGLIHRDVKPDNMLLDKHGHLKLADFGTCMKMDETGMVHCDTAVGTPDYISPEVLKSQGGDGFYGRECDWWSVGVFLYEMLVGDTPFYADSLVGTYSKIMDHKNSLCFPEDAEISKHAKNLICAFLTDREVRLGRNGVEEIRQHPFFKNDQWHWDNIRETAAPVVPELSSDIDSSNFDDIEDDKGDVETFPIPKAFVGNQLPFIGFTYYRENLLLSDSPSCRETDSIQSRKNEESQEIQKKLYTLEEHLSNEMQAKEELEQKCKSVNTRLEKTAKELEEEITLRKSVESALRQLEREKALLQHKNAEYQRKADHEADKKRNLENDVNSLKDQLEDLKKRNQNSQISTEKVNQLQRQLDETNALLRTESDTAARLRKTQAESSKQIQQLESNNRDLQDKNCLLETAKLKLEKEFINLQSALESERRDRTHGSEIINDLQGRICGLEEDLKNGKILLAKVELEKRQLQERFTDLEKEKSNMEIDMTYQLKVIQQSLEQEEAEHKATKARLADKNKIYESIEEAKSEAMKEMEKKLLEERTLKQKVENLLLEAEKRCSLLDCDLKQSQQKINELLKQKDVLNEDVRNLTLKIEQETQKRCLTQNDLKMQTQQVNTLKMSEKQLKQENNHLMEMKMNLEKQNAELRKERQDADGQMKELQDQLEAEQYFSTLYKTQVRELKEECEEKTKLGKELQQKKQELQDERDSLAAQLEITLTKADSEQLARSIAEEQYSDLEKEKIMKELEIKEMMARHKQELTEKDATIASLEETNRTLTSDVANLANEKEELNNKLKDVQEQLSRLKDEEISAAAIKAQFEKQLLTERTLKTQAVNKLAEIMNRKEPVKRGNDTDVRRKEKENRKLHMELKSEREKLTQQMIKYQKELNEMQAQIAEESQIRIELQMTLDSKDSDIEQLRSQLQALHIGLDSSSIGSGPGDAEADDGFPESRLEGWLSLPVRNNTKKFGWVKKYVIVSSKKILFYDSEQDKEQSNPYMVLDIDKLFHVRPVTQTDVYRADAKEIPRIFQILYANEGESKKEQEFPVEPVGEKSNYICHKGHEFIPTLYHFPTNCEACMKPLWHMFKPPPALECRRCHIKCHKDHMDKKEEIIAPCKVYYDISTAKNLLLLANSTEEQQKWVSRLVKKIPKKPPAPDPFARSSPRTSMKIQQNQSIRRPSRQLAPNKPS
Ribosomal protein S6 kinase alpha-2 (Homo sapiens), sequence (Q15349 whole entry): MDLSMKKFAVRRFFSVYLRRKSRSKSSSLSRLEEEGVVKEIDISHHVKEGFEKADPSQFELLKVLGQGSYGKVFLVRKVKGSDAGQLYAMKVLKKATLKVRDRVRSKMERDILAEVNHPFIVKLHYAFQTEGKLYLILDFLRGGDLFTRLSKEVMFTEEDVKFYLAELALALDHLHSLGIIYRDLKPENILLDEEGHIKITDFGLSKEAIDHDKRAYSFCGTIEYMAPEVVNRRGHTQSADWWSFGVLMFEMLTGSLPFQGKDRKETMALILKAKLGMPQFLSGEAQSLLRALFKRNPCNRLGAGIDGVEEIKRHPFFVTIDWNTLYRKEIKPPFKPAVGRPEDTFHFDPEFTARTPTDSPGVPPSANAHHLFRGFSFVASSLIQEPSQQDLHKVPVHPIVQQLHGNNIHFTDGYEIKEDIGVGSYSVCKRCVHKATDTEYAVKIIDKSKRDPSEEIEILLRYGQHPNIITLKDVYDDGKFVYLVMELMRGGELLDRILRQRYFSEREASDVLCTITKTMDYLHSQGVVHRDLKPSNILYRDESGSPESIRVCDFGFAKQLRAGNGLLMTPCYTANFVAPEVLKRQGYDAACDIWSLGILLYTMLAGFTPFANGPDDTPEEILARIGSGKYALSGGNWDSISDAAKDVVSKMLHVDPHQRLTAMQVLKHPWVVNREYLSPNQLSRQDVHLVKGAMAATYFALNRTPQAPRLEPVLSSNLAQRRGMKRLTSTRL
Ribosomal protein S6 kinase alpha-1 (Homo sapiens), sequence (Q15418 whole entry): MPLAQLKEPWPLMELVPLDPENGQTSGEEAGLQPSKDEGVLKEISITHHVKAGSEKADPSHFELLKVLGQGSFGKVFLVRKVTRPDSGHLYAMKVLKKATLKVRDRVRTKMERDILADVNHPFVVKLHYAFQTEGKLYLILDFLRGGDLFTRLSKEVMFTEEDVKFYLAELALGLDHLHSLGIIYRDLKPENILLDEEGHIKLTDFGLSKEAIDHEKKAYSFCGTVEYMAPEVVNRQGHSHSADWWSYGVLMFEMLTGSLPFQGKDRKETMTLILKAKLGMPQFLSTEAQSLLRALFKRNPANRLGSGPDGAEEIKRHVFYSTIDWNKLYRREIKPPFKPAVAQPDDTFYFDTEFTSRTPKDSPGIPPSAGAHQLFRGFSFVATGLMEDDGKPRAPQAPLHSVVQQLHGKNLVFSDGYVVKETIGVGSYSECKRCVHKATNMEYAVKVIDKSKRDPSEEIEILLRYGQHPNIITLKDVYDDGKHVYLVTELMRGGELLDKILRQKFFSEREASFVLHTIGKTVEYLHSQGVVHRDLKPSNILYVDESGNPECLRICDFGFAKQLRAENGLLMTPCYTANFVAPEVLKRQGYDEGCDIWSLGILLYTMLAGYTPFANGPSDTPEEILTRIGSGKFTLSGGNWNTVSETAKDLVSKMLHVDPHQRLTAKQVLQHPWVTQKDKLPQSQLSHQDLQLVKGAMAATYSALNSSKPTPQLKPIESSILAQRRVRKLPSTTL
Ribosomal protein S6 kinase alpha-3 (Homo sapiens), sequence (P51812 whole entry): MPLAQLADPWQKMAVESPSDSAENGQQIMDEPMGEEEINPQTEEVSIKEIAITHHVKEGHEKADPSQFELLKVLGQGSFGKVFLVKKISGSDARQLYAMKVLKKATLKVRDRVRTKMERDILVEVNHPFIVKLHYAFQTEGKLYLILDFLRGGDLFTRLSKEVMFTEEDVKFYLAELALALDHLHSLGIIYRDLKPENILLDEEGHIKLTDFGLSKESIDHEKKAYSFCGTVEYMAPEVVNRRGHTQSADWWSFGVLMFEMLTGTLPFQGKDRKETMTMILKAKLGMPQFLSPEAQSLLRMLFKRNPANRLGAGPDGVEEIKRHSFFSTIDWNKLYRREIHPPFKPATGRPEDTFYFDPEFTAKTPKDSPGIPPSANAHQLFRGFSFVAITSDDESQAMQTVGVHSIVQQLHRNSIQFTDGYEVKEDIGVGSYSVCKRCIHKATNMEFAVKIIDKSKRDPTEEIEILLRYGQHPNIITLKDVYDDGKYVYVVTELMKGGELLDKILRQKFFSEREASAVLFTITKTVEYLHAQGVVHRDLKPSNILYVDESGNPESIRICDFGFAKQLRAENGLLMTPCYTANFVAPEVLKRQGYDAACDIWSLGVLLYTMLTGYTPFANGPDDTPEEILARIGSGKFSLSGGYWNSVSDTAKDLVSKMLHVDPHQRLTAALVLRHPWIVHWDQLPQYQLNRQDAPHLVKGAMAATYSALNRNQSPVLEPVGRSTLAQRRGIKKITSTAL
Ribosomal protein S6 kinase alpha-6 (Homo sapiens), sequence (Q9UK32 whole entry): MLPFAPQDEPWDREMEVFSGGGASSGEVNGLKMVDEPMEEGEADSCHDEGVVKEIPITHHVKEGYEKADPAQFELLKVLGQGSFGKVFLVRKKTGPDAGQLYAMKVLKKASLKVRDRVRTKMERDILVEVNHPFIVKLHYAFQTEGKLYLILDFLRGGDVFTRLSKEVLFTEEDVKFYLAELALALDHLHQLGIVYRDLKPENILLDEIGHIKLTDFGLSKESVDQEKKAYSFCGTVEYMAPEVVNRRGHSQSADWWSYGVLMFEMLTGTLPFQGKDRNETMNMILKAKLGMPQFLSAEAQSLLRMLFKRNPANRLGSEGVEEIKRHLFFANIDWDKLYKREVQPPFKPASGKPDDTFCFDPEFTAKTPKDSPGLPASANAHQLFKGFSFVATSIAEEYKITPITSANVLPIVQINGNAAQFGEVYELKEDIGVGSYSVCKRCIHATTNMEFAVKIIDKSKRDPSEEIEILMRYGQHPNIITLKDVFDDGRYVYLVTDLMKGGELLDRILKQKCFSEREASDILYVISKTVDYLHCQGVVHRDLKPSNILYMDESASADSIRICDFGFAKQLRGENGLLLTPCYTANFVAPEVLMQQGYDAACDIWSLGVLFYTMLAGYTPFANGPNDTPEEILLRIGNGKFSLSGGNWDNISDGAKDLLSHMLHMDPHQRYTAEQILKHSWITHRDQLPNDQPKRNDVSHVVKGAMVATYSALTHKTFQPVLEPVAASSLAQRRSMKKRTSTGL
5'-AMP-activated protein kinase catalytic subunit alpha-2 (Homo sapiens), sequence (P54646 whole entry, looked up): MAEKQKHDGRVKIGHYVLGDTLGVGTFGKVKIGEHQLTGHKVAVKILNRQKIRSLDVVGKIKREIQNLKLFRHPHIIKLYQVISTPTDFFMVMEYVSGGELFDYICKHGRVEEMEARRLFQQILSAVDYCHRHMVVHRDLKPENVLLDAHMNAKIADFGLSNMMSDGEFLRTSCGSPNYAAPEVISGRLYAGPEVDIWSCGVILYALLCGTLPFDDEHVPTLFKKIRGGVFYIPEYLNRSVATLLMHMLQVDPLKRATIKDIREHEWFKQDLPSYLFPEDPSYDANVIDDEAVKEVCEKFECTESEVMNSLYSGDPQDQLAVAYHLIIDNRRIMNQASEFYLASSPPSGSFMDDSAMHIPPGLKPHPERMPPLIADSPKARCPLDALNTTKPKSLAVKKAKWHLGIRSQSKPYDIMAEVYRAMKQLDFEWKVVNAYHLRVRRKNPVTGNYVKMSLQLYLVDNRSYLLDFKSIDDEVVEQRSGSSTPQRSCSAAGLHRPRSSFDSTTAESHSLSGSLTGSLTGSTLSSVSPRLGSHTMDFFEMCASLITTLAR

As for `CCn1c(-c2nonc2N)nc2ccc(F)cc21`, the inhibition (as a rule, the drop in the measured response relative to a control, in per cent) in experiment [1] was determined as 9.21%; in experiment [2], 5.67%; in experiment [3], 19%; in experiment [4], 4.37%; in experiment [5], 21%; in experiment [6] it was 2.79%. Also, the inhibition in [7] was determined as 9.91%; in experiment [8] it was 2.93%; in [9], 14%; in [10], 1.56%; in experiment [11] it was 3.11%; in experiment [12], 4.63%. Moreover, the inhibition amounted to 5.34% in [13]; 0.38% in experiment [14]; 7.92% in [15]; 4.43% in experiment [16]; 9.8% in [17]; 5.34% in experiment [18]. Moreover, the inhibition in experiment [19] is 5.71%; in experiment [20], 4.08%.
Regarding `NC(=O)c1sc(-n2cnc3ccccc32)cc1OCc1ccccc1Br`, the inhibition in [1] came out at 3.15%; in experiment [2], 2.13%; in experiment [3], 3.77%; in experiment [4] it was 1.32%; in experiment [5], 3.02%; in [6], 1.56%. In addition, the inhibition in [7] is 2.97%; in [8], 3.5%; in [9], 4.96%; in experiment [10] it was 2.09%; in experiment [11], 5.17%; in experiment [12], 2.26%. Besides, the inhibition in [13] was determined as 2.46%; in experiment [14] it was 4.32%; in experiment [15], 4.07%; in experiment [16], 1.99%; in [17], 2.42%; in [18] it was 2.42%. The inhibition was determined as 4.09% in [19] and 7.19% in experiment [20].
With `Cc1ccc2c(-c3ccnc(Nc4cccc(C(F)(F)F)c4)n3)c(-c3ccccc3)nn2n1`, the inhibition is 3.58% in [1]; 3.31% in experiment [2]; 3.33% in [3]; 0.52% in experiment [4]; 2.33% in [5]; -0.67% in experiment [6]. In addition, the inhibition in experiment [7] stood at 0.59%; in [8], 3.58%; in experiment [9], 3.98%; in experiment [10], 0.82%; in experiment [11], 2.56%; in experiment [12] it was 2.23%. Moreover, the inhibition in experiment [13] is 3.64%; in [14], 5.64%; in experiment [15] it was -0.25%; in experiment [16], 3.07%; in experiment [17] it was 4.11%; in experiment [18] it was 0.65%. Further, the inhibition in experiment [19] worked out at 2.66%; in experiment [20], 5.96%.
Regarding `ON=C1CCc2cc(-c3nc(C4CCNCC4)[nH]c3-c3ccncc3)ccc21`, the inhibition in experiment [1] is 0.82%; in experiment [2], -1.08%; in [3], -0.29%; in [4] it was -1.46%; in experiment [5], -1.99%; in experiment [6], -1%. Also, the inhibition in experiment [7] was -0.39%; in experiment [8], 0.31%; in experiment [9], 1.01%; in experiment [10], 0.13%; in [11], -0.49%; in experiment [12] it was 0.64%. Moreover, the inhibition was 0.87% in [13]; -0.56% in experiment [14]; -1.29% in experiment [15]; -1.46% in experiment [16]; -0.07% in experiment [17]; -0.26% in experiment [18]. Further, the inhibition in [19] was -1.59%; in [20], -1.32%.
On to `NS(=O)(=O)c1ccc(NC=C2C(=O)Nc3ccc4ncsc4c32)cc1`, for which the inhibition in [1] came to 55.1%; in experiment [2] it was 27.4%; in experiment [3], 69.4%; in experiment [4], 15.1%; in experiment [5], 53.4%; in experiment [6], 17.7%. Besides, the inhibition in experiment [7] was determined as 57.1%; in [8], 34.3%; in [9], 80.5%; in experiment [10], 29.3%; in experiment [11], 77.4%; in [12], 19.7%. Besides, the inhibition in experiment [13] amounted to 64%; in experiment [14] it was 8.38%; in experiment [15], 36.4%; in [16], 5.73%; in [17] it was 19.1%; in [18] it was 38.4%. In addition, the inhibition in experiment [19] is 68.2%; in [20], 24%.
With `NC(=O)c1cccc(Nc2nccc(Nc3cccc(F)c3)n2)c1`, the inhibition in [1] was 0.46%; in experiment [2], 0.51%; in experiment [3], 1.52%; in [4], -1.2%; in experiment [5] it was 1.35%; in experiment [6], 0.35%. The inhibition worked out at 1.16% in experiment [7]; 1.27% in experiment [8]; 1.94% in experiment [9]; 1.27% in experiment [10]; 6.03% in experiment [11]; 0.89% in [12]. Further, the inhibition in experiment [13] is -0.08%; in [14] it was 3.63%; in experiment [15], 3.3%; in experiment [16] it was 0.73%; in [17] it was -1.45%; in experiment [18], -0.48%. Moreover, the values for the inhibition in experiment [19] and in experiment [20] were 3.96% and 1.99%, respectively.
